# Where “and” joins values, the source holds several entries; their conditions need not be identical. Identical values can stand only once. About 79,000 compounds went through this panel and 15% of them were active in at least one assay; those are over-represented in the sample as a whole. Some structures have more than one record in an assay (separate samples or runs), and their calls can disagree. Calls of active or inactive are those of the source. No stated cut-off is given here; in the data, active means growth inhibition above about 70%; inactive means the rest.
# Legend:
# [1] = NCI Yeast Anticancer Drug Screen. Data for the rad52 strain (AID 147);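 further: 0% = growth of vehicle-treated control cultures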; settings: S. cerevisiae rad52 mutant growth inhibition, stronger effect = higher value
# Procedure, shortened: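 Inhibition of yeast growth, referenced to vehicle controls, was the measured output for a strain with defective DNA damage repair.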
# [2] = NCI Yeast Anticancer Drug Screen. Data for the wt1 strain (AID 149);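 further: 0% = growth of vehicle-treated wt1 cultures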; settings: S. cerevisiae wt1 strain (SPY 50644) growth inhibition, stronger effect = higher value
# Procedure, shortened: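 Each compound is tested on wt1 yeast and the loss of growth versus vehicle gives the inhibition value.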
# [3] = NCI Yeast Anticancer Drug Screen. Data for the rad50EPP+ strain (AID 151);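 further: 0% = growth of vehicle-treated control cultures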; settings: S. cerevisiae rad50 mutant strain, stronger effect = higher value
# Procedure, shortened: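 Genetically defined yeast (rad50EPP+, DNA damage repair alteration) is grown with compound, and inhibition of growth is expressed relative to vehicle-treated controls.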
# [4] = NCI Yeast Anticancer Drug Screen. Data for the rad50 strain (AID 155);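 further: 0% = growth of vehicle-only cultures of the same strain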; settings: S. cerevisiae rad50 strain growth inhibition, stronger effect = higher value
# Procedure, shortened: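 Vehicle-treated cultures provide the reference for the growth inhibition reported for compound-exposed, repair-deficient yeast.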
# [5] = NCI Yeast Anticancer Drug Screen. Data for the mec2-1 strain (AID 157); settings: S. cerevisiae mec2-1 strain, stronger effect = higher value
# Procedure, shortened: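 Each compound was tested on mec2-1 yeast, a strain altered in DNA damage repair or cell cycle control. Growth inhibition is reported relative to vehicle.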
# [6] = NCI Yeast Anticancer Drug Screen. Data for the rad14 strain (AID 159);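 further: 0% = growth of vehicle-treated control cultures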; settings: S. cerevisiae rad14 strain growth inhibition, stronger effect = higher value
# Procedure, shortened: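 Inhibition of growth is reported for a repair-deficient yeast mutant following compound treatment, calculated relative to cultures that received vehicle.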
# [7] = NCI Yeast Anticancer Drug Screen. Data for the sgs1 mgt1 strain (AID 161);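 further: 0% = growth of cultures given vehicle only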; settings: S. cerevisiae sgs1 mgt1 strain, stronger effect = higher value
# Procedure, shortened: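 Inhibition of yeast growth, normalised to vehicle-treated controls, is reported for a strain bearing genetic alterations in DNA damage repair.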
# [8] = NCI Yeast Anticancer Drug Screen. Data for the CLN2oe strain (AID 163);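 further: 0% = growth of vehicle-only control cultures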; settings: S. cerevisiae CLN2oe strain, stronger effect = higher value
# Procedure, shortened: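 First, the altered yeast strain was treated with each compound; second, its growth was measured; finally, inhibition was derived by comparison with vehicle controls.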
# [9] = NCI Yeast Anticancer Drug Screen. Data for the cln2 rad14 strain (AID 165);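 further: 0% = growth equal to vehicle treated cultures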; settings: S. cerevisiae cln2 rad14 strain, stronger effect = higher value
# Procedure, shortened: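 Test compounds were added to cln2 rad14 yeast cultures; inhibition of growth was then determined by comparison with vehicle treatment.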
# [10] = NCI Yeast Anticancer Drug Screen. Data for the bub3 strain (AID 167); settings: S. cerevisiae bub3 mutant strain, stronger effect = higher value
# Procedure, shortened: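 Mutant yeast screening strain plus compound; vehicle-treated cultures serve as the 0% inhibition reference.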
# [11] = NCI Yeast Anticancer Drug Screen. Data for the wt2 strain (AID 169); settings: S. cerevisiae wt2 strain growth inhibition, stronger effect = higher value
# Procedure, shortened: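 The panel's yeast strains carry defined changes in DNA repair or cell cycle genes. Each strain is grown with compound, and growth loss is scored relative to vehicle.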
# [12] = NCI Yeast Anticancer Drug Screen. Data for the mlh1 strain (AID 171);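 further: 0% = growth of vehicle-treated control cultures of the same strain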; settings: S. cerevisiae mlh1 strain growth inhibition, stronger effect = higher value
# Procedure, shortened: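 Inhibition values reflect reduced yeast growth in the presence of compound, referenced to vehicle controls, using a strain chosen for its alteration in DNA repair or cell cycle control.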
# [13] = NCI Yeast Anticancer Drug Screen. Data for the sgs1 strain (AID 173);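 further: 0% = growth of vehicle-only control cultures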; settings: S. cerevisiae sgs1 mutant, stronger effect = higher value
# Procedure, shortened: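 Vehicle-treated cultures served as reference for growth inhibition of a yeast strain altered in DNA damage repair or cell cycle control after compound exposure.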
# [14] = NCI Yeast Anticancer Drug Screen. Data for the mlh1 rad18 strain (AID 175); settings: S. cerevisiae mlh1 rad18 strain growth inhibition, stronger effect = higher value
# Procedure, shortened: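 Inhibition values reflect reduced growth of mutant yeast versus vehicle-treated controls following compound exposure; the mutations affect DNA damage repair.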
# [15] = NCI Yeast Anticancer Drug Screen. Data for the rad18 strain (AID 177); settings: S. cerevisiae rad18 mutant growth inhibition, stronger effect = higher value
# Procedure, shortened: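 Steps: expose repair-mutant yeast to compound; measure growth; express as inhibition relative to vehicle control.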
# [16] = at 5.0 µM (retest, dose inferred, filed as 0.5)
# [17] = at 50.0 µM (retest, dose inferred, filed as 5.0)
smiles,measurement,setting,value
Nc1ncnc2c1ncn2C1OC(CO)CC1O (stereo not drawn),growth inhibition,[1]; at 1.2 µM,-20% (inactive)
same,growth inhibition,[1]; at 3.7 µM,-10% (inactive)
same,growth inhibition,[1]; at 11.0 µM,24% (inactive)
same,growth inhibition,[1]; at 33.0 µM,71% (active)
same,growth inhibition,[1]; at 100.0 µM,91% (active)
same,growth inhibition,[2]; at 1.2 µM,-25% (inactive)
same,growth inhibition,[2]; at 3.7 µM,-10% (inactive)
same,growth inhibition,[2]; at 11.0 µM,-4% (inactive)
same,growth inhibition,[2]; at 33.0 µM,54% (inactive)
same,growth inhibition,[2]; at 100.0 µM,87% (active)
same,growth inhibition,[3]; at 1.2 µM,-16% (inactive)
same,growth inhibition,[3]; at 3.7 µM,-12% (inactive)
same,growth inhibition,[3]; at 11.0 µM,-10% (inactive)
same,growth inhibition,[3]; at 33.0 µM,-25% (inactive)
same,growth inhibition,[3]; at 100.0 µM,0% (inactive)
same,growth inhibition,[4]; at 1.2 µM,-9% (inactive)
same,growth inhibition,[4]; at 3.7 µM,-3% (inactive)
same,growth inhibition,[4]; [16],63% (inactive) and 14% (inactive)
same,growth inhibition,[4]; at 11.0 µM,30% (inactive)
same,growth inhibition,[4]; at 33.0 µM,76% (active)
same,growth inhibition,[4]; [17],90% (active)
same,growth inhibition,[4]; at 50.0 µM,87.8% (active) and 6.15% (inactive) and 79.6% (active)
same,growth inhibition,[4]; at 100.0 µM,91% (active)
same,growth inhibition,[5]; at 1.2 µM,-7% (inactive)
same,growth inhibition,[5]; at 3.7 µM,-8% (inactive)
same,growth inhibition,[5]; [16],63% (inactive) and 17% (inactive)
same,growth inhibition,[5]; at 11.0 µM,7% (inactive)
same,growth inhibition,[5]; at 33.0 µM,72% (active)
same,growth inhibition,[5]; [17],92% (active) and 91% (active)
same,growth inhibition,[5]; at 50.0 µM,88% (active) and -5.4% (inactive) and 76.5% (active)
same,growth inhibition,[5]; at 100.0 µM,92% (active)
same,growth inhibition,[6]; at 1.2 µM,-15% (inactive)
same,growth inhibition,[6]; at 3.7 µM,-1% (inactive)
same,growth inhibition,[6]; at 11.0 µM,27% (inactive)
same,growth inhibition,[6]; at 33.0 µM,76% (active)
same,growth inhibition,[6]; at 100.0 µM,94% (active)
same,growth inhibition,[7]; [16],-20% (inactive) and 14% (inactive)
same,growth inhibition,[7]; [17],89% (active) and 90% (active)
same,growth inhibition,[7]; at 50.0 µM,87.5% (active) and 2.25% (inactive) and 72.8% (active)
same,growth inhibition,[8]; at 1.2 µM,17% (inactive)
same,growth inhibition,[8]; at 3.7 µM,9% (inactive)
same,growth inhibition,[8]; at 11.0 µM,27% (inactive)
same,growth inhibition,[8]; at 33.0 µM,47% (inactive)
same,growth inhibition,[8]; at 100.0 µM,85% (active)
same,growth inhibition,[9]; [16],10% (inactive) and 9% (inactive)
same,growth inhibition,[9]; [17],87% (active) and 68% (inactive)
same,growth inhibition,[9]; at 50.0 µM,81.8% (active) and -27.8% (inactive) and 59.8% (inactive)
same,growth inhibition,[10]; at 1.2 µM,-6% (inactive)
same,growth inhibition,[10]; at 3.7 µM,-2% (inactive)
same,growth inhibition,[10]; [16],34% (inactive) and 22% (inactive)
same,growth inhibition,[10]; at 11.0 µM,34% (inactive)
same,growth inhibition,[10]; at 33.0 µM,77% (active)
same,growth inhibition,[10]; [17],92% (active)
same,growth inhibition,[10]; at 50.0 µM,89.3% (active) and -3.15% (inactive) and 83% (active)
same,growth inhibition,[10]; at 100.0 µM,92% (active)
same,growth inhibition,[11]; at 1.2 µM,-7% (inactive)
same,growth inhibition,[11]; at 3.7 µM,-3% (inactive)
same,growth inhibition,[11]; at 11.0 µM,13% (inactive)
same,growth inhibition,[11]; at 33.0 µM,66% (inactive)
same,growth inhibition,[11]; at 100.0 µM,91% (active)
same,growth inhibition,[12]; at 1.2 µM,-22% (inactive)
same,growth inhibition,[12]; at 3.7 µM,-5% (inactive)
same,growth inhibition,[12]; at 11.0 µM,15% (inactive)
same,growth inhibition,[12]; at 33.0 µM,66% (inactive)
same,growth inhibition,[12]; at 100.0 µM,91% (active)
same,growth inhibition,[13]; at 1.2 µM,-14% (inactive)
same,growth inhibition,[13]; at 3.7 µM,2% (inactive)
same,growth inhibition,[13]; at 11.0 µM,25% (inactive)
same,growth inhibition,[13]; at 33.0 µM,72% (active)
same,growth inhibition,[13]; at 100.0 µM,90% (active)
same,growth inhibition,[14]; [16],39% (inactive) and 11% (inactive)
same,growth inhibition,[14]; [17],91% (active) and 92% (active)
same,growth inhibition,[14]; at 50.0 µM,89.5% (active) and 1.35% (inactive) and 82.9% (active)
same,growth inhibition,[15]; at 1.2 µM,4% (inactive)
same,growth inhibition,[15]; at 3.7 µM,4% (inactive)
same,growth inhibition,[15]; at 11.0 µM,52% (inactive)
same,growth inhibition,[15]; at 33.0 µM,82% (active)
same,growth inhibition,[15]; at 100.0 µM,92% (active)

# Reference: PubChem BioAssay (NCI)
